Assay results reported in PMC5540273 (PLoS ONE, 2017).

tested on: DAPK1; conditions: concentration: 1 μM,replicates: in singlicate; n = 1
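Note: KINOMEscan kinase panel screen.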

Structure (SMILES)	%Inh [%]
Cc1occc1-c1nc(N)c(OC[C@@H](N)Cc2c[nH]c3ccccc23)cc1-c1cc2c(C)n[nH]c2cn1 [GSK1660450]	64
Cc1n[nH]c2ccc(-c3cc(OC[C@@H](N)Cc4ccccc4)cnc3-c3ccoc3)cc12.O=C(O)C(F)(F)F.O=C(O)C(F)(F)F [GSK507358]	0
Cc1ccc(-n2nc(C(C)(C)C)cc2NC(=O)Nc2ccc(OCCN3CCOCC3)c3ccccc23)cc1 [GW839464]	4
COc1ccc(C[C@@H](CN)NC(=O)c2cc(Br)c(-c3ccnc4[nH]ccc34)s2)cc1.Cl.Cl [GSK1389063]	26
O=C(NCCNc1ccnc(NCc2ccc(F)cc2)n1)c1cc2ccccc2s1 [GSK1379944]	0
CCN(CC)CCOc1ccc(Nc2ncc3cc(-c4c(Cl)cccc4Cl)c(=O)n(C)c3n2)cc1 [SB-601273]	12
CN(C)CCOc1ccc(-c2cc(-c3c[nH]nc3-c3ccccn3)ccn2)cc1 [GW835314]	13
Cl.Cl.NC[C@H](Cc1ccc(C(F)(F)F)cc1)NC(=O)c1cc(Br)c(-c2ccnc3[nH]ccc23)s1 [GSK1487252]	0
CNC(=O)c1ccccc1Sc1ccc2c(/C=C/c3ccccn3)n[nH]c2c1	0
CN(C)CC(O)COc1ccc(Nc2nccc(-c3cnn4nc(N5CCOCC5)ccc34)n2)cc1 (centres unmarked) [GW767488]	59
Cl.Cl.NC[C@H](CC1CCCCC1)NC(=O)c1cc(Br)c(-c2ccnc3[nH]ccc23)s1 [GSK1581427]	71
Cc1ccc2c(-c3ccncc3)c(-c3ccc(F)cc3)nn2c1.Cl [GW461484]	0
O=C(NCCCN1CCOC1=O)c1cnc(NCc2cc(Cl)ccc2Cl)nc1NC1CCCC1	3
CC(C)N1C(=O)Cc2cc(Nc3ncc(C(F)(F)F)c(NCc4cccc(S(C)(=O)=O)c4)n3)ccc21	22

tested on: DAPK2; conditions: concentration: 1 μM,replicates: in singlicate; n = 1

Structure (SMILES)	%Inh [%]
C[C@@H]1CCN(C(=O)CC#N)C[C@@H]1N(C)c1ncnc2[nH]ccc12	0
CC(C)Nc1cc(-c2ccc3c(N)n[nH]c3c2)nc(N)n1 [GSK2221681]	42
CCN(CC)CCCCNc1ncc2cc(-c3c(Cl)cccc3Cl)c(NC(=O)NC(C)(C)C)nc2n1	0
Cl.Oc1cc(-c2nc(-c3ccccc3)[nH]c2-c2ccncc2)ccc1Cl [SB-386023]	0
C[C@H]1Oc2cc(cnc2N)-c2c(nn(C)c2C#N)CN(C)C(=O)c2ccc(F)cc21	83
Cl.Cl.Nc1nc(-c2ccc3c(N)n[nH]c3c2)cc(N2CCCC(NC(=O)c3ccccc3)C2)n1 (centres unmarked) [GSK2286775]	0
Cc1cc2cn[nH]c2cc1-c1cccc2c(N)c(C(N)=O)nnc12	3
CCn1c(-c2nonc2N)nc2c(C#CC(C)(C)O)nc(OCCN)cc21.Cl.Cl [GSK902056]	0
C=CC(=O)Nc1cc2c(Nc3ccc(F)c(Cl)c3)ncnc2cc1OCCCN1CCOCC1 [GW781483]	0
Nc1nc(Nc2ccccc2)cc(-c2ccc3c(N)n[nH]c3c2)n1 [GSK2225749]	49
Cc1cc(C(=O)Nc2ccc(Oc3ccc4nc(NC(=O)C5CC5)cn4n3)cc2)nn1-c1ccccc1	0
C[C@@H](Oc1cc(-c2cnn(C3CCNCC3)c2)cnc1N)c1c(Cl)ccc(F)c1Cl	1
NC(=O)c1cc(-c2ccccc2)cc2c(C3CCNCC3)c[nH]c12 [GSK301362]	9
Cc1occc1-c1nc(N)c(OC[C@@H](N)Cc2c[nH]c3ccccc23)cc1-c1cc2c(C)n[nH]c2cn1 [GSK1660450]	69
Cc1n[nH]c2ccc(-c3cc(OC[C@@H](N)Cc4ccccc4)cnc3-c3ccoc3)cc12.O=C(O)C(F)(F)F.O=C(O)C(F)(F)F [GSK507358]	0
Cc1ccc(-n2nc(C(C)(C)C)cc2NC(=O)Nc2ccc(OCCN3CCOCC3)c3ccccc23)cc1 [GW839464]	1
COc1ccc(C[C@@H](CN)NC(=O)c2cc(Br)c(-c3ccnc4[nH]ccc34)s2)cc1.Cl.Cl [GSK1389063]	13
O=C(NCCNc1ccnc(NCc2ccc(F)cc2)n1)c1cc2ccccc2s1 [GSK1379944]	0
CCN(CC)CCOc1ccc(Nc2ncc3cc(-c4c(Cl)cccc4Cl)c(=O)n(C)c3n2)cc1 [SB-601273]	0
CN(C)CCOc1ccc(-c2cc(-c3c[nH]nc3-c3ccccn3)ccn2)cc1 [GW835314]	0
Cl.Cl.NC[C@H](Cc1ccc(C(F)(F)F)cc1)NC(=O)c1cc(Br)c(-c2ccnc3[nH]ccc23)s1 [GSK1487252]	0
CNC(=O)c1ccccc1Sc1ccc2c(/C=C/c3ccccn3)n[nH]c2c1	0
CN(C)CC(O)COc1ccc(Nc2nccc(-c3cnn4nc(N5CCOCC5)ccc34)n2)cc1 (centres unmarked) [GW767488]	46
Cl.Cl.NC[C@H](CC1CCCCC1)NC(=O)c1cc(Br)c(-c2ccnc3[nH]ccc23)s1 [GSK1581427]	12
Cc1ccc2c(-c3ccncc3)c(-c3ccc(F)cc3)nn2c1.Cl [GW461484]	7
O=C(NCCCN1CCOC1=O)c1cnc(NCc2cc(Cl)ccc2Cl)nc1NC1CCCC1	7
CC(C)N1C(=O)Cc2cc(Nc3ncc(C(F)(F)F)c(NCc4cccc(S(C)(=O)=O)c4)n3)ccc21	20
